Reference: PubChem BioAssay (NCI)
This is part of a sample that, as a whole, favours compounds with a hit. Of some 83,000 tested, about 20% had one in any assay.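 Cells were grown in 96-well plates and exposed to the test compound at a single concentration for 48 hours; results are reported as percent growth, with values below 10 considered active.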 Activity calls are given as the source filed them.

Columns and labels:
Assay in all cases: NCI-60 one-dose screen, 48 h (100 = growth as untreated, 0 = no growth, -100 = all killed)
SK-MEL-2 melanoma = settings: 10 µM unless noted
EKVX NSCLC = settings: 10 µM unless noted
SN12C renal = settings: 10 µM unless noted
UO-31 renal = settings: 10 µM unless noted
TK-10 renal = settings: 10 µM unless noted
ACHN renal = settings: 10 µM unless noted
CAKI-1 renal = settings: 10 µM
CCRF-CEM leukemia = settings: 10 µM unless noted
RPMI-8226 leukemia = settings: 10 µM unless noted
OVCAR-8 ovarian = settings: 10 µM unless noted
OVCAR-5 ovarian = settings: 10 µM unless noted
OVCAR-4 ovarian = settings: 10 µM unless noted
SK-OV-3 ovarian = settings: 10 µM unless noted
IGROV1 ovarian = settings: 10 µM unless noted
OVCAR-3 ovarian = settings: 10 µM unless noted
HS 578T breast = settings: 10 µM unless noted
NCI/ADR-RES ovarian = settings: 10 µM unless noted
MOLT-4 leukemia = settings: 10 µM unless noted
SR leukemia = settings: 10 µM unless noted
A498 renal = settings: 10 µM unless noted

Measured: growth

CCOC(=O)/C=c1\sc2n(c1=O)C1C(NN=2)N(CC)C(=O)N1CC (centres undefined)
inactive: SK-MEL-2 melanoma 76.7% | EKVX NSCLC 81.9% | SN12C renal 71.9% | UO-31 renal 56.2% | TK-10 renal 81.3% | ACHN renal 44.5% | CAKI-1 renal 51.3% | CCRF-CEM leukemia 53.4% | RPMI-8226 leukemia 64.6% | OVCAR-8 ovarian 84.2% | OVCAR-5 ovarian 84.8% | OVCAR-4 ovarian 91.2% | SK-OV-3 ovarian 89.2% | IGROV1 ovarian 59.6% | OVCAR-3 ovarian 14.8% | HS 578T breast 61.5% | NCI/ADR-RES ovarian 53.1%

Cc1nn(-c2ccccc2)c2nc(CCl)[nH]c(=O)c12
inactive: SK-MEL-2 melanoma 105% | EKVX NSCLC 99.2% | SN12C renal 95.7% | TK-10 renal 63.3% | ACHN renal 90.3% | CAKI-1 renal 99.6% | MOLT-4 leukemia 79.6% | SR leukemia 39.8% | OVCAR-8 ovarian 102% | OVCAR-5 ovarian 112% | OVCAR-4 ovarian 110% | SK-OV-3 ovarian 122% | IGROV1 ovarian 97.4% | OVCAR-3 ovarian 90.9% | HS 578T breast 120% | NCI/ADR-RES ovarian 105%
active: UO-31 renal -86.3%

Cc1nn(-c2ccc(Br)cc2)c2nc(CCl)[nH]c(=O)c12
inactive: SK-MEL-2 melanoma 99.9% | EKVX NSCLC 99.5% | SN12C renal 100% | TK-10 renal 111% | ACHN renal 94.8% | CAKI-1 renal 96.3% | CCRF-CEM leukemia 83.6% | OVCAR-8 ovarian 102% | OVCAR-5 ovarian 102% | OVCAR-4 ovarian 116% | SK-OV-3 ovarian 106% | IGROV1 ovarian 97.4% | OVCAR-3 ovarian 116% | HS 578T breast 108% | NCI/ADR-RES ovarian 104%
active: UO-31 renal -90.1% | RPMI-8226 leukemia -53.9%

O=C(Nc1ccccc1)Nc1nc2ccc([N+](=O)[O-])cc2s1
inactive: CCRF-CEM leukemia 14.7% | MOLT-4 leukemia 11.6% | OVCAR-8 ovarian 12.1% | OVCAR-5 ovarian 12.1% | IGROV1 ovarian 19.7%
active: SK-MEL-2 melanoma -10.8% | EKVX NSCLC 8.64% | SN12C renal 2.88% | UO-31 renal 8.95% | TK-10 renal 5.92% | ACHN renal 3.7% | CAKI-1 renal 3.46% | SR leukemia 2.29% | OVCAR-4 ovarian -4.54% | SK-OV-3 ovarian -7.62% | OVCAR-3 ovarian 4.1% | HS 578T breast 5.92% | NCI/ADR-RES ovarian 2.34%

COc1cc(-c2noc(C[C@@H](NC(=O)OCc3ccccc3)C(C)C)n2)cc(OC)c1OC
inactive: SK-MEL-2 melanoma 99.3% | EKVX NSCLC 96.9% | SN12C renal 90.1% | UO-31 renal 89.8% | TK-10 renal 96.1% | ACHN renal 102% | CAKI-1 renal 100% | CCRF-CEM leukemia 99.9% | MOLT-4 leukemia 93.9% | SR leukemia 95% | RPMI-8226 leukemia 106% | OVCAR-8 ovarian 100% | OVCAR-5 ovarian 97.3% | OVCAR-4 ovarian 102% | IGROV1 ovarian 99.5% | OVCAR-3 ovarian 110% | HS 578T breast 97.2% | NCI/ADR-RES ovarian 104%

CCCCCCNC(=O)Oc1ccc(/C(=C(\C)c2ccc(Cl)cc2)c2ccc(OCCN(C)C)cc2)cc1
inactive: SK-MEL-2 melanoma 98% | EKVX NSCLC 60.5% | SN12C renal 69.9% | UO-31 renal 43.6% | TK-10 renal 88.9% | ACHN renal 71.5% | CAKI-1 renal 70.4% | CCRF-CEM leukemia 36% | MOLT-4 leukemia 13.4% | OVCAR-8 ovarian 84.8% | OVCAR-5 ovarian 78.1% | SK-OV-3 ovarian 94.4% | IGROV1 ovarian 44.7% | OVCAR-3 ovarian 66.4% | HS 578T breast 80.6% | NCI/ADR-RES ovarian 62.9%
active: SR leukemia 2% | RPMI-8226 leukemia -11.6%

Cc1cc(NS(=O)(=O)c2ccc(-c3cnc(C4CC4)o3)cc2)ccc1I
inactive: SK-MEL-2 melanoma 63.3% | EKVX NSCLC 42.6% | SN12C renal 43.5% | UO-31 renal 48.7% | TK-10 renal 75.6% | ACHN renal 45.1% | CAKI-1 renal 39.3% | CCRF-CEM leukemia 19.1% | MOLT-4 leukemia 40.8% | SR leukemia 32.9% | OVCAR-8 ovarian 46.4% | OVCAR-5 ovarian 54.6% | OVCAR-4 ovarian 59.9% | IGROV1 ovarian 36.7% | HS 578T breast 40% | NCI/ADR-RES ovarian 14.3%
active: OVCAR-3 ovarian 8.32%

C#C[C@]1(O)CC[C@H]2[C@@H]3CC=C4c5sc(Nc6cccc(Cl)n6)nc5CC[C@]4(C)[C@H]3CC[C@@]21C
active: SK-MEL-2 melanoma -24.9% | EKVX NSCLC 1.89% | UO-31 renal -37.8% | A498 renal -62.6% | CCRF-CEM leukemia 5.11% | MOLT-4 leukemia -15.9% | SR leukemia 2.56% | RPMI-8226 leukemia -23.2% | SK-OV-3 ovarian -13.7% | HS 578T breast -19.9%
inactive: SN12C renal 40% | TK-10 renal 33.2% | ACHN renal 16.4% | OVCAR-8 ovarian 29.3% | OVCAR-5 ovarian 22.8% | OVCAR-4 ovarian 47.8% | IGROV1 ovarian 35.6% | NCI/ADR-RES ovarian 23%

O=C1c2c(O)cc(O)cc2O[C@@H](c2ccc(O)cc2)[C@@H]1c1c(O)cc(O)c2c(=O)cc(-c3ccc(O)c(O)c3)oc12
inactive: SK-MEL-2 melanoma 117% | EKVX NSCLC 91.9% | SN12C renal 105% | UO-31 renal 97.3% | ACHN renal 85% | A498 renal 120% | CCRF-CEM leukemia 114% | MOLT-4 leukemia 121% | SR leukemia 103% | RPMI-8226 leukemia 100% | OVCAR-8 ovarian 101% | OVCAR-5 ovarian 98.6% | OVCAR-4 ovarian 97.8% | SK-OV-3 ovarian 86.5% | IGROV1 ovarian 101% | OVCAR-3 ovarian 106% | HS 578T breast 102% | NCI/ADR-RES ovarian 95.7%

Nc1nc(N)c2c(n1)NC(c1ccc(Cl)cc1)CC(c1ccc(Nc3nc(NCCO)nc(Nc4ccc(Cl)cc4)n3)cc1)=N2 (centres undefined)
active: CCRF-CEM leukemia 4.85% | MOLT-4 leukemia 3.59% | RPMI-8226 leukemia -32.5%
inactive: SK-MEL-2 melanoma 54.2% | EKVX NSCLC 76.1% | SN12C renal 56.6% | UO-31 renal 39.7% | TK-10 renal 72.9% | ACHN renal 57.5% | A498 renal 82.1% | OVCAR-8 ovarian 17.6% | OVCAR-5 ovarian 84.8% | OVCAR-4 ovarian 34.6% | SK-OV-3 ovarian 100% | IGROV1 ovarian 37% | HS 578T breast 55.7% | NCI/ADR-RES ovarian 56.5%

CCC(C)[C@H]1OC(=O)[C@H](C(C)C)N(C)C(=O)[C@@H](C(C)C)OC(=O)[C@H](C(C)C)N(C)C(=O)[C@@H](C(C)CC)OC(=O)[C@H](C(C)C)N(C)C1=O (some centres undefined)
inactive: EKVX NSCLC 20.5% | OVCAR-8 ovarian 11.6% | OVCAR-5 ovarian 13.4% | OVCAR-4 ovarian 10.5% | IGROV1 ovarian 25.8% | OVCAR-3 ovarian 18.3% | HS 578T breast 32.9%
active: SK-MEL-2 melanoma -14.6% | SN12C renal 4.12% | UO-31 renal -13.6% | TK-10 renal -8.95% | ACHN renal 7.98% | A498 renal -2.54% | CCRF-CEM leukemia 9.05% | MOLT-4 leukemia -24.2% | SR leukemia 7.44% | RPMI-8226 leukemia -19.5% | SK-OV-3 ovarian -15.3% | NCI/ADR-RES ovarian 2.47%
